Results reported in PubChem BioAssay.
Where “and” joins values, the source holds several entries; their conditions need not be identical. Equal entries are not always repeated. The source holds several records for some structures; these can differ, active in one and inactive in another. Calls of active or inactive are those of the source.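 How the source made its calls, unless noted: active means thallium flux through the channel raised or lowered by more than 3 SD from vehicle-only wells, actives on both sides; inactive means the rest.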

Columns and labels:
[1] = Wnt pathway potentiators raising nuclear beta-catenin – imaging, WNT3A-conditioned medium, mouse C2C12, NPC library, primary screen (AID 1117326; in the data active means nuclear beta-catenin stimulation mostly above about 4.2%, no sharp cut-off; inactive means mostly below about 10%); details: stronger effect = higher value
[2] = stimulators of insulin release from INS-1E, primary screen, cell-based, 5 mM glucose, NPC library (AID 1117329;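 active means compound raises insulin release from rat beta cells at 5 mM glucose, no numeric limit stated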); details: rat INS-1E insulin secretion, at 10 µM, stronger effect = higher value
[3] = growth inhibition of GSK3B-pretreated HCT116 cells – cell-based, CellTiter-Glo, 0.2 to 20 µM (AID 1117336;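 active means compounds lowering colon cancer cell viability after pretreatment blocking the GSK3B kinase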); details: HCT116 viability after GSK3B inhibitor, at 20 µM, stronger effect = higher value
[4] = inhibition of endothelial tube formation, primary screen, imaging, VEGF stimulated, CD31 staining, tube area, NPC library (AID 1117340;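 active means compound that reduces growth-factor-driven endothelial tube area in a mixed cell culture, no cutoff stated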); details: VEGF-stimulated ADSC/ECFC co-culture, at 10 µM, stronger effect = higher value
[5] = GLP1 release stimulators, primary, NCI-H716, NPC library (AID 1117341;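 active means compound raises GLP1 secretion from the human gut endocrine cells, with no numeric limit stated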); details: NCI-H716 cells, at 10 µM, stronger effect = higher value
[6] = HCT116 colon cancer cell growth inhibition, primary screen, CellTiter-Glo luminescence, NPC library (AID 1117342;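 active means compounds that lower survival of HCT116 colon cancer cells in the luminescence readout, no numeric limit stated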); details: at 20 µM (top of the series)
[7] = reduced SW480 viability measured with CellTiter-Glo, NPC library, primary (AID 1117343;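 active means compounds that lower viability of the colon cancer cells in the luminescence readout, with no numeric limit stated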); details: CellTiter-Glo luminescence; at 20 µM (top of the series)
[8] = NPC library primary testing for decreased DLD-1 cell viability via CellTiter-Glo (AID 1117346;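 active means compounds that lower survival of DLD-1 colon cancer cells in the luminescence readout, no cutoff given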); details: DLD-1 viability, CellTiter-Glo luminescence; at 20 µM (top of the series)
[9] = biological target: 6-phosphogluconate dehydrogenase, decarboxylating (Homo sapiens) (UniProt P52209); experiment: inhibition of human phosphogluconate dehydrogenase – biochemical, recombinant enzyme, NADPH absorbance, primary screen (AID 1159550;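 active means at least 20% inhibition of 6-phosphogluconate dehydrogenase activity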); details: recombinant 6PGD, NADPH absorbance 341 nm; at 10 µM; stronger effect = higher value
Sequence of 6-phosphogluconate dehydrogenase, decarboxylating (Homo sapiens) (P52209 whole entry, looked up): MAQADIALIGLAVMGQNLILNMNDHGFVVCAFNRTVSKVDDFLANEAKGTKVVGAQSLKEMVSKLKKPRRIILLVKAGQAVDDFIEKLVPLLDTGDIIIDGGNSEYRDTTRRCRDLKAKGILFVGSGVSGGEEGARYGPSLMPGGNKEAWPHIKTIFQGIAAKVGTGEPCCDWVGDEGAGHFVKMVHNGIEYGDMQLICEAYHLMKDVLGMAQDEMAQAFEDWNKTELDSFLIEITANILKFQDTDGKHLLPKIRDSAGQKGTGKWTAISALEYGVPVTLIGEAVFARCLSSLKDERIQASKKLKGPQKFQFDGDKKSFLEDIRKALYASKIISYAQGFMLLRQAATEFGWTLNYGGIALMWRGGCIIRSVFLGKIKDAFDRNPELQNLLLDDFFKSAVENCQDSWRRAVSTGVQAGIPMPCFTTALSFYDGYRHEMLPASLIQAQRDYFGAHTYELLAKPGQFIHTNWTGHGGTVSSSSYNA

[10] = viability loss with induced miR-34 in A549 – imaging, A549 dox-inducible miR-34, nuclei and caspase counts, primary screen (AID 1347080;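 active means compounds whose cell count with miR-34 switched on is under 0.7 times the count with it off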); details: A549 miR-34 inducible, Hoechst nuclei count, 48 h
[11] = MELAS cybrid and Rieske KO viability enhancers – cell-based, MELAS cybrids, Rieske KO mouse fibroblasts, CellTiter-Glo, primary screen (AID 1508586;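 active means mean z-score across replicates of 1.96 or higher in either the MELAS or the Rieske mutant cell line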;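 further: z relative to plate mean and SD of compound and empty wells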); details: low glucose
[12] = biological target: NAD(+) hydrolase SARM1 (Homo sapiens) (UniProt Q6SZW1); experiment: blocking NAD cleavage by SARM1 SAM-TIR – cell lysate, NAD-Glo luminescence (AID 1508614;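 active means compound whose remaining NAD level is above about 45 nM, limit read from the data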); details: SAM-TIR HEK293T lysate NADase, at 1 µM, stronger effect = higher value
Sequence of NAD(+) hydrolase SARM1 (Homo sapiens) (Q6SZW1 whole entry, looked up, the tested form may be a part): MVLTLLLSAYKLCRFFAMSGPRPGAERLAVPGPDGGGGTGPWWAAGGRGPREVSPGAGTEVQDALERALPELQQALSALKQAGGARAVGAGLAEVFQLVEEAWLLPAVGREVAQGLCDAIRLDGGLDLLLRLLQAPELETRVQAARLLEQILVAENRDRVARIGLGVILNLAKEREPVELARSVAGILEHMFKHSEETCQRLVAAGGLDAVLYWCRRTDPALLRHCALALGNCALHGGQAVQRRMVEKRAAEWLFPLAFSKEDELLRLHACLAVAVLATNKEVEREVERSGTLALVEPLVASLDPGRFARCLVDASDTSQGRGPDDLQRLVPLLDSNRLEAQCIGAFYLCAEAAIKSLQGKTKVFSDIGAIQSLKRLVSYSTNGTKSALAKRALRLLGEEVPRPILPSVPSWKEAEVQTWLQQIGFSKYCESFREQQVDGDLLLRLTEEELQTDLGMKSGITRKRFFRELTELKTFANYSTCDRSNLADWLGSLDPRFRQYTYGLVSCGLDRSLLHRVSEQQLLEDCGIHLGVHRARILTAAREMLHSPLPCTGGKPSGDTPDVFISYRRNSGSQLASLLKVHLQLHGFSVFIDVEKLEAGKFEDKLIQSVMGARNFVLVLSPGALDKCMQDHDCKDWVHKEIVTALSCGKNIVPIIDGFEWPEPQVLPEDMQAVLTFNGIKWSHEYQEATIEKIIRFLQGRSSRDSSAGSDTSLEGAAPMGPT

[13] = biological target: Mitogen-activated protein kinase 7 (Homo sapiens) (UniProt Q13164); experiment: Gal4-ERK5 driven luciferase induction – cell-based, HTS, primary screen (AID 1508626;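 active means luciferase signal above three times the same-plate solvent-only control wells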;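 further: luciferase driven by Gal4-ERK5 fusion binding five Gal4 sites before minimal TATA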); details: HeLa Gal4-ERK5 transactivation, 18 h, at 5 µM, stronger effect = higher value
Sequence of Mitogen-activated protein kinase 7 (Homo sapiens) (Q13164 whole entry, looked up, the tested form may be a part): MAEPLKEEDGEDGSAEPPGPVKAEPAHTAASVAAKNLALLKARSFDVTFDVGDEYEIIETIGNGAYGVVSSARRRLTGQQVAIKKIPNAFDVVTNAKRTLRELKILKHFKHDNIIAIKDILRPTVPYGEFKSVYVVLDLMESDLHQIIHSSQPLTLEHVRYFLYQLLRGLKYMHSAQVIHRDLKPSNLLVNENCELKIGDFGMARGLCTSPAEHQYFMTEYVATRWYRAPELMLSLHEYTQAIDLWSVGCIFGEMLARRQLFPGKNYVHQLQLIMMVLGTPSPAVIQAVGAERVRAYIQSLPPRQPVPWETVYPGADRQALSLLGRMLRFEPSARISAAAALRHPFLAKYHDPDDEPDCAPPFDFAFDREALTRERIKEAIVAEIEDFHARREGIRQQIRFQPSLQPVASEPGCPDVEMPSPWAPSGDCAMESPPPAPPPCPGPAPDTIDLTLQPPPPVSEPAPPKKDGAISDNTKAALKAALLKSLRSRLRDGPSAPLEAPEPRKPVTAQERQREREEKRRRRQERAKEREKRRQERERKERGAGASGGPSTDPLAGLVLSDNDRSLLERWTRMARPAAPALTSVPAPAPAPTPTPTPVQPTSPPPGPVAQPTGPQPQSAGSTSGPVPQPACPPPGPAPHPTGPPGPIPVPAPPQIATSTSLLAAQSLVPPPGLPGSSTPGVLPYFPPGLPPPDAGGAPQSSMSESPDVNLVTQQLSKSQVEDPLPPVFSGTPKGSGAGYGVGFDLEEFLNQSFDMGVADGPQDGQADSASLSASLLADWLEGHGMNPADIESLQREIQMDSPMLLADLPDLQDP

F380Y = experiment: BK channel mutant inhibitors and activators – cell-based, U2OS BacMam, thallium flux, beta subunits, selectivity assay, profiling panel (AID 1259406); details: U2OS BacMam BK variants, at 30 µM;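 further: initial slope of Thallos dye fluorescence rise after thallium is added; log ratio against the mean of 0.3% DMSO vehicle wells on the same plate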
F380Y/beta2Delta = experiment: as above; details: U2OS BacMam BK variants, at 30 µM
[14] = biological target: Calcium-activated potassium channel subunit alpha-1 (Homo sapiens) + Leucine-rich repeat-containing protein 26 (Homo sapiens) (UniProt Q12791+Q2I0M4); experiment: as above; details: U2OS BacMam BK variants, F380Y/Slo1WT/gamma1, at 30 µM
Sequence of Calcium-activated potassium channel subunit alpha-1 (Homo sapiens) + Leucine-rich repeat-containing protein 26 (Homo sapiens) (Q2I0M4 whole entry, looked up, one chain of several): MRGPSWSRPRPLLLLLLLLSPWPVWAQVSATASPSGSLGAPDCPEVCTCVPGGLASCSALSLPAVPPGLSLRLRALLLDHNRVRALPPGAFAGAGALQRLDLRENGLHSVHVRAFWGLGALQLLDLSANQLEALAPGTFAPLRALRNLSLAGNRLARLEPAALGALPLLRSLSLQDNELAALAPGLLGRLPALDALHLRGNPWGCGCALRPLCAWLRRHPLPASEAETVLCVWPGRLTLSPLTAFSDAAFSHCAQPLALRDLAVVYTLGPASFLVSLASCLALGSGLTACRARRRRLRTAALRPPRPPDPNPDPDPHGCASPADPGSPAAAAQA

R275C = experiment: as above; details: U2OS BacMam BK variants, at 30 µM
R275C/beta1 = experiment: as above; details: U2OS BacMam BK variants, at 30 µM
R275C/beta2Delta = experiment: as above; details: U2OS BacMam BK variants, at 30 µM
[15] = EMT-state selective cytotoxicity in co-culture – imaging, PC-3E GFP, TEM4-18 mCherry, primary screen (AID 1345086;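 active means compounds killing one labelled cell type while sparing the other, by normalised counts and ratio limits, not self-fluorescent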;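 on all read-outs here: cells exposed to compound for 72 h before imaging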;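 on red/green cell ratio (normalised): normalised mesenchymal count divided by normalised epithelial count so high means epithelial killing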); details: PC-3E GFP / TEM4-18 mCherry co-culture, imaging cell counts, at 1 µM; for red/green cell ratio (normalised): actives lie on both sides, counts scaled to control wells, 1 = unselective
[16] = stronger effect = lower value, cell number ratio, induced over uninduced
[17] = measured here: relative caspase fold change +Dox/-Dox
[18] = measured here: total cells with miR-34 induction, stronger effect = lower value
[19] = measured here: total cells without miR-34 induction
[20] = MELAS cybrid survival, CellTiter-Glo 48 h, stronger effect = higher value
[21] = Rieske KO mouse fibroblast survival, CellTiter-Glo 72 h
[22] = measured here: epithelial PC-3E GFP cell survival
[23] = measured here: mesenchymal TEM4-18 mCherry cell survival

CC(C)Oc1ccc2c(=O)c(-c3ccccc3)coc2c1
1.09 and 1.31: fold change [10, 17]
9370 and 9660: cell count [10, 19]
8700 and 8850: cell count [10, 18]
active: inhibition of viability [6] 75.7% and 54.6% | viability decrease (inhibition) [7] 58.3% and 71% | log fold change Tl+ flux (R275C/beta1) -0.122 | log fold change Tl+ flux (R275C/beta2Delta) -0.0975
-1.4% and 0.1%: nuclear beta-catenin stimulation ([1]; stimulation, at 2 µM)
-0.279 (inactive) and 1.99 (active): z-score [11, 20]
0.976 and 0.611: z-score [11, 21]
inactive: nuclear beta-catenin stimulation ([1]; at 10 µM) 1.8% and 1% | insulin secretion stimulation [2] 1.75% and -0.3% | viability decrease [3] 45.8% and -14.2% | tube area decrease [4] -10.2% and -25.5% | GLP1 secretion stimulation [5] -2.3% and -2.1% | viability decrease (inhibition) [8] 38.2% and 30.5% | inhibition [9] 8.55% | fold change [10, 16] 0.928 and 0.917 | remaining NAD [12] 10 nM | luciferase signal [13] 56 AU | log fold change Tl+ flux (F380Y) -0.0497 | log fold change Tl+ flux (F380Y/beta2Delta) -0.052 | log fold change Tl+ flux [14] -0.0126 | log fold change Tl+ flux (R275C) -0.0788

CC(=O)OCC[N+](C)(C)C
1.22: normalised cell number [15, 22]
inactive: nuclear beta-catenin stimulation ([1]; at 10 µM) 0.6% | insulin secretion stimulation [2] 0.3% | viability decrease [3] -38.1% | tube area decrease [4] 19.9% | GLP1 secretion stimulation [5] -5.3% | inhibition of viability [6] 10.1% | viability decrease (inhibition) [7] 2.1% | viability decrease (inhibition) [8] -14.9% | inhibition [9] 14.7% | red/green cell ratio (normalised) [15] 1.07 | z-score [11, 20] -0.299 and 0.505 | remaining NAD [12] 10 nM | luciferase signal [13] 60 AU | log fold change Tl+ flux (F380Y) 0.0119 | log fold change Tl+ flux (F380Y/beta2Delta) -0.0134 | log fold change Tl+ flux [14] 0.00764 | log fold change Tl+ flux (R275C) -0.00869 | log fold change Tl+ flux (R275C/beta1) -0.00581 | log fold change Tl+ flux (R275C/beta2Delta) -0.00325
1.3: normalised cell number [15, 23]
2.2%: nuclear beta-catenin stimulation ([1]; stimulation, at 2 µM)
-0.06 and -0.687: z-score [11, 21]

CN(C)CC/C=C1\c2ccccc2COc2ccccc21
inactive: nuclear beta-catenin stimulation ([1]; at 10 µM) -0.4% | insulin secretion stimulation [2] -0.9% | viability decrease [3] -44.3% | tube area decrease [4] -0.9% | GLP1 secretion stimulation [5] 5.2% | inhibition of viability [6] 12% | viability decrease (inhibition) [8] -3.7% | inhibition [9] 2.99% | fold change [10, 16] 0.953 and 0.908 and 0.946 | z-score [11, 20] 0.295 | remaining NAD [12] 10 nM | luciferase signal [13] 96 AU | log fold change Tl+ flux (F380Y) 0.0501 | log fold change Tl+ flux [14] 0.0287 | log fold change Tl+ flux (R275C) -0.0142 | log fold change Tl+ flux (R275C/beta2Delta) 0.0609
1.39 and 2.7 and 1.08: fold change [10, 17]
9160 and 8980 and 8750: cell count [10, 18]
active: viability decrease (inhibition) [7] 54.8% | log fold change Tl+ flux (F380Y/beta2Delta) 0.0812 | log fold change Tl+ flux (R275C/beta1) 0.119
0.581: z-score [11, 21]
0.3%: nuclear beta-catenin stimulation ([1]; stimulation, at 2 µM)
9610 and 9880 and 9250: cell count [10, 19]

CC(=O)[C@H]1CC[C@H]2[C@@H]3C[C@H](C)C4=CC(=O)CC[C@]4(C)[C@H]3[C@@H](O)C[C@]12C
1.06 and 1.54: fold change [10, 17]
-0.3%: nuclear beta-catenin stimulation ([1]; stimulation, at 2 µM)
6920 and 8680: cell count [10, 19]
inactive: nuclear beta-catenin stimulation ([1]; at 10 µM) 0.3% | insulin secretion stimulation [2] 0% | viability decrease [3] -48.8% | tube area decrease [4] 13.8% | GLP1 secretion stimulation [5] 0.4% | inhibition of viability [6] 14.4% | viability decrease (inhibition) [7] 11.1% | viability decrease (inhibition) [8] -5.4% | inhibition [9] -11.2% | fold change [10, 16] 0.951 and 0.798 | z-score [11, 20] 0.756 | remaining NAD [12] 10 nM | luciferase signal [13] 84 AU | log fold change Tl+ flux (F380Y) -0.0207 | log fold change Tl+ flux (F380Y/beta2Delta) -0.0669 | log fold change Tl+ flux [14] -0.019 | log fold change Tl+ flux (R275C) -0.0356 | log fold change Tl+ flux (R275C/beta1) 0.0813 | log fold change Tl+ flux (R275C/beta2Delta) 0.0373
6580 and 6920: cell count [10, 18]
1.33: z-score [11, 21]

CC(C)(C)NC[C@H](O)COc1nsnc1N1CCOCC1
inactive: nuclear beta-catenin stimulation ([1]; at 10 µM) 2.1% | insulin secretion stimulation [2] 3.2% | viability decrease [3] 6.4% | tube area decrease [4] -8.3% | GLP1 secretion stimulation [5] 1.7% | inhibition of viability [6] -6.3% | viability decrease (inhibition) [7] -4.9% | viability decrease (inhibition) [8] -2.7% | inhibition [9] -2.5% | z-score [11, 20] 0.744 and 0.988 | remaining NAD [12] 10 nM | luciferase signal [13] 32 AU | log fold change Tl+ flux (F380Y) 0.0205 | log fold change Tl+ flux (F380Y/beta2Delta) 0.019 | log fold change Tl+ flux [14] 0.00124 | log fold change Tl+ flux (R275C) -0.000858 | log fold change Tl+ flux (R275C/beta1) -0.0605 | log fold change Tl+ flux (R275C/beta2Delta) -0.0488
0.4%: nuclear beta-catenin stimulation ([1]; stimulation, at 2 µM)
0.265 and 0.0861: z-score [11, 21]

CCN(CC)C(=S)SSC(=S)N(CC)CC
-0.351 (inactive) and 0.325 and -1.17: z-score [11, 20]
active: log fold change Tl+ flux [14] 0.093 | log fold change Tl+ flux (R275C/beta1) 0.145
2.3%: nuclear beta-catenin stimulation ([1]; stimulation, at 2 µM)
inactive: nuclear beta-catenin stimulation ([1]; at 10 µM) 5.4% | insulin secretion stimulation [2] 4.8% | viability decrease [3] 9.9% | tube area decrease [4] 35.6% | GLP1 secretion stimulation [5] 6.3% | inhibition of viability [6] 18.6% | viability decrease (inhibition) [7] 39.4% | viability decrease (inhibition) [8] 30.8% | inhibition [9] 1.47% | red/green cell ratio (normalised) [15] 0.63 | remaining NAD [12] 10 nM | luciferase signal [13] 16 AU | log fold change Tl+ flux (F380Y) -0.0143 | log fold change Tl+ flux (F380Y/beta2Delta) 0.0251 | log fold change Tl+ flux (R275C) 0.00507 | log fold change Tl+ flux (R275C/beta2Delta) 0.0247
0.27: normalised cell number [15, 22]
-4.19 and 10.8 and 3.81: z-score [11, 21]
0.17: normalised cell number [15, 23]
